Laboratory results as given in PubChem BioAssay (NCI).
Compounds without any hit were thinned out: in the full panel of roughly 79,000, 15% have a hit. The source made the active and inactive calls. No stated cut-off is given here; in the data, active means growth inhibition above about 70%; inactive means the rest.

Experiments:
[1] = NCI Yeast Anticancer Drug Screen. Data for the rad50 strain (AID 155);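 further: 0% = growth of vehicle-only cultures of the same strain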; conditions: S. cerevisiae rad50 strain growth inhibition; at 50.0 µM; stronger effect = higher value
Outline: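 Vehicle-treated cultures provide the reference for the growth inhibition reported for compound-exposed, repair-deficient yeast.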

[2] = NCI Yeast Anticancer Drug Screen. Data for the mec2-1 strain (AID 157); conditions: S. cerevisiae mec2-1 strain, at 50.0 µM, stronger effect = higher value
Outline: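 Strain: mec2-1 (DNA repair/cell cycle alteration). Compound exposure, then growth measured; inhibition expressed relative to vehicle.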

[3] = NCI Yeast Anticancer Drug Screen. Data for the sgs1 mgt1 strain (AID 161);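 further: 0% = growth of cultures given vehicle only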; conditions: S. cerevisiae sgs1 mgt1 strain, at 50.0 µM, stronger effect = higher value
Outline: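 Test agents were incubated with a DNA-repair-mutant yeast strain. Growth was then read and compared against vehicle-treated controls.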

[4] = NCI Yeast Anticancer Drug Screen. Data for the cln2 rad14 strain (AID 165);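 further: 0% = growth equal to vehicle treated cultures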; conditions: S. cerevisiae cln2 rad14 strain, at 50.0 µM, stronger effect = higher value
Outline: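 Compounds are applied to the cln2 rad14 yeast strain, and growth is then compared with that of vehicle-treated cultures to give inhibition.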

[5] = NCI Yeast Anticancer Drug Screen. Data for the bub3 strain (AID 167); conditions: S. cerevisiae bub3 mutant strain, at 50.0 µM, stronger effect = higher value
Outline: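 Mutant yeast screening strain plus compound; vehicle-treated cultures serve as the 0% inhibition reference.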

[6] = NCI Yeast Anticancer Drug Screen. Data for the mlh1 rad18 strain (AID 175); conditions: S. cerevisiae mlh1 rad18 strain growth inhibition; at 50.0 µM; stronger effect = higher value
Outline: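 Read-out is yeast growth inhibition, calculated against vehicle-only controls. The compound was applied to a strain engineered with DNA damage repair alterations.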

Measured: growth inhibition

Cc1cnc(Sc2ncccc2[N+](=O)[O-])nc1
inactive: [1] 33% | [2] 5.75% | [3] 22.8% | [4] 25.6% | [5] -3.1% | [6] 6.7%

O=C(NC(CS)C(=O)O)c1cnc2ccccc2n1 (configuration not stated)
inactive: [1] -4.8% | [2] -12.9% | [3] 21.2% | [4] -9.9% | [5] 18.6% | [6] 0.3%

CCCCCCCCSC#N
inactive: [1] 7.95% | [2] -11% | [3] -3.6% | [4] 23.9% | [5] 2% | [6] -1.4%

O=C(CCl)OCCCc1ccccc1
inactive: [1] -10.6% | [2] 44.2% | [3] 49.6% | [4] -6.3% | [5] 17% | [6] 36%

CCCCC(=O)N1SC(NC(=O)OC)=Nc2ccccc21
active: [5] 92.4% | [6] 76.2%
inactive: [1] 61% | [2] 42.4% | [3] 61.8% | [4] 67.2%

Cc1[nH]c2ccccc2c(=O)c1-c1ccccc1
inactive: [1] -12.2% | [2] -14.2% | [3] -5.25% | [4] -38% | [5] 0.35% | [6] -35.8%

c1nnco1
inactive: [1] -4.2% | [2] 0.75% | [3] -2.5% | [4] 5.5% | [5] 6.85% | [6] -18.2%

O=S(=O)(c1ccc(Br)cc1)C(F)(F)F
inactive: [1] 11.1% | [2] 10% | [3] 0.1% | [4] 2.6% | [5] 12.7% | [6] 5.15%

N#C/C(=C\c1cc(Br)c(O)c(Br)c1)c1ccccn1
inactive: [1] 50.5% | [2] 50.1% | [3] 24.4% | [4] 2.55% | [5] -3.35% | [6] 52.6%

N#C/C(=C/N1C(=O)/C(=C/c2ccc([N+](=O)[O-])cc2)SC1=S)C(N)=O
inactive: [1] 45% | [2] 56.5% | [3] 63.4% | [4] 54.3% | [5] 45% | [6] 42%

CCCCOC(=O)NC
inactive: [1] 44.6% | [2] -6.7% | [3] 12.8% | [4] -15.9% | [5] 7.85% | [6] 22.2%

COc1cc(C2SCC(=O)N2c2ccc(-n3c(-c4ccccc4)nc4ccccc4c3=O)cc2)cc(OC)c1OC (configuration not stated)
inactive: [1] -17.3% | [2] -8.85% | [3] -4.4% | [4] -7.8% | [5] 8.05% | [6] 4.5%

O=S1(=O)C2C=CC1CCCC2
inactive: [1] 3.35% | [2] -12.7% | [3] -6.9% | [4] -30.9% | [5] -11.6% | [6] 2.05%

C=CCOCn1cc(C)c(=O)[nH]c1=O
inactive: [1] 5.6% | [2] 17.4% | [3] 36.4% | [4] 5.5% | [5] 6.5% | [6] 17.4%

O=C(Nc1ccn(CCOC(=O)c2ccccc2)c(=O)n1)c1ccccc1
inactive: [1] -9.4% | [2] -21.3% | [3] 22.8% | [4] 14.6% | [5] 23.7% | [6] 47.6%

COc1cc(-c2cc(=O)c3c(OC)c(OC)c(OC)cc3o2)c(OC)c(OC)c1OC
inactive: [1] 38% | [2] 10.6% | [3] 3.05% | [4] -12.9% | [5] -6.15% | [6] -36.8%

Cc1cccc(C(=O)OCCBr)c1
inactive: [1] 27.1% | [2] 3.95% | [3] 13.7% | [4] -28.4% | [5] 9.9% | [6] 10.9%

CCOC1(C)Oc2cc3c(cc2C(c2cc(OC)c(OC)c(OC)c2)C1C)OCO3 (configuration not stated)
inactive: [1] 12.4% | [2] 1.55% | [3] -6.75% | [4] -29.4% | [5] 1.4% | [6] 32.5%

CN(C)CCNC(=O)c1cccc2[nH]c(-c3ccncc3)nc12
inactive: [1] 5.9% | [2] -16.2% | [3] -37.4% | [4] -19.9% | [5] -48% | [6] -89.1%

Cn1c(=O)c2[nH]c(=S)n(C)c2n(C)c1=O
inactive: [1] 31.8% | [2] -8.35% | [3] -2% | [4] 11.2% | [5] -13.6% | [6] 15.5%

CCC(=O)N(C)C1(C#N)CCCCC1
inactive: [1] 29.4% | [2] -42.9% | [3] 13% | [4] 0.1% | [5] 4.85% | [6] 24.2%

CC(=O)Oc1ccc2c(c1)C(=O)CCCCCC(=O)O2
inactive: [1] 19.2% | [2] 4.2% | [3] 6.85% | [4] -0.25% | [5] -2.4% | [6] -10.8%

O=C1C2C3CC4C5CC(C1C53)C42 (configuration not stated)
inactive: [1] 4.85% | [2] -7.45% | [3] 3.35% | [4] 5.05% | [5] -5.4% | [6] 1.7%

CCOC1=CC(=O)CCC1
inactive: [1] -0.2% | [2] -23% | [3] 24.9% | [4] -36.5% | [5] -7.1% | [6] 3%

CC(=O)OC1OCCCC1Cl (configuration not stated)
inactive: [1] -8.95% | [2] -27.9% | [3] -7.75% | [4] -3.2% | [5] -30.8% | [6] 10.3%

C(=C\C(Sc1ccccc1)c1ccccc1)/NNC1=NC(c2ccccc2)C(c2ccccc2)=NN1 (configuration not stated)
inactive: [1] -22.4% | [2] -8.6% | [3] -42.8% | [4] -4.35% | [5] -19.9% | [6] -3.55%

Cc1ccc(S(=O)(=O)OC2C3OC(C)(C)OC3OC2C(c2cc(O)c3c(c2O)C(=O)c2ccccc2C3=O)c2cc(O)c3c(c2O)C(=O)c2ccccc2C3=O)cc1 (configuration not stated)
inactive: [1] -35.5% | [2] -25.6% | [3] -11.6% | [4] -5% | [5] -8.2% | [6] -25.1%

CCOC(=O)c1c(-c2ccccc2)c(-c2ccccc2)cn1C
inactive: [1] 18.3% | [2] -7.45% | [3] 5.2% | [4] 25.9% | [5] 6.45% | [6] 24.3%

O=C1c2ccccc2C(=O)N1CC1CO1 (configuration not stated)
inactive: [1] 2.85% | [2] 10.3% | [3] 0.5% | [4] -7.7% | [5] 3.4% | [6] 27.3%

CN(C)c1nc(=S)c2cn[nH]c2[nH]1
inactive: [1] 0.1% | [2] 0% | [3] -3.7% | [4] -21.8% | [5] 6% | [6] -1.2%

CCCCS(=O)(=O)Nc1cccc(C(=O)O)c1
inactive: [1] 2.85% | [2] -9.1% | [3] 20.9% | [4] -17.4% | [5] 39.8% | [6] -7.15%

C/C(=N\N=C(/C)c1ccc(O)cc1O)c1ccc(O)cc1O
inactive: [1] 13.7% | [2] 12.7% | [3] -3.5% | [4] 6.15% | [5] 6.75% | [6] -3.35%

CCN(CC)CCn1c(=O)c2c(ncn2C)n(C)c1=O
inactive: [1] -5.55% | [2] -22.7% | [3] 12.6% | [4] -36.3% | [5] 11.8% | [6] -15.6%

Cc1cc2c(cc1C)NC(=O)C(NC(=O)c1ccc(Cl)cc1)C=N2 (configuration not stated)
inactive: [1] -0.55% | [2] 15.6% | [3] 15.1% | [4] -27.4% | [5] 5.95% | [6] 2.95%

COc1ccc(Br)cc1/C=N/N=C/c1cc(Br)ccc1OC
inactive: [1] -0.2% | [2] -21.6% | [3] 1.5% | [4] 20.9% | [5] 21.5% | [6] 23.4%

NC1=Nc2cc(C(F)(F)F)ccc2Sc2nc3ccccc3n21
inactive: [1] 4% | [2] -15.8% | [3] 20.1% | [4] 13.2% | [5] 22.4% | [6] 5.65%

COc1ccc(C(=O)COC(C)(C)C)cc1
inactive: [1] -8.55% | [2] -28.2% | [3] -20% | [4] -2.7% | [5] -16.9% | [6] -22.1%

C=C(Br)CNC(=O)Nc1ccccn1
inactive: [1] -10.2% | [2] 4.55% | [3] -3.3% | [4] -4.15% | [5] -4.85% | [6] -8.75%

C/C(CC(=O)Nc1ccc(C)c(C)c1)=N\N(c1ccccc1)c1ccccc1
inactive: [1] -16.6% | [2] -13.8% | [3] -27% | [4] -3.4% | [5] -17.6% | [6] -20.5%

Cc1ccc(CCOS(=O)(=O)c2ccc(C)cc2)cc1
inactive: [1] 13.5% | [2] -26.5% | [3] -1.3% | [4] 10.2% | [5] 28% | [6] 10.7%

NC(=O)CC[n+]1ccc(C(=O)O)cc1
inactive: [1] -21.8% | [2] -31.7% | [3] -6.1% | [4] 0.4% | [5] -25.1% | [6] -5.05%

S=C(N/N=C/c1cccc2ccccc12)Nc1c(Cl)cccc1Cl
inactive: [1] 67.4% | [4] 55.6% | [5] 44.6% | [6] 66.2%
active: [2] 83.6% | [3] 94.2%
